Where “and” joins values, the source holds several entries; their conditions need not be identical. Equal entries are not always repeated. Records with an inconclusive call do not appear. Calls of active or inactive are those of the source. Calls follow the shape of the dose curve; as a rule, active = well fitted inhibition curve with a large enough effect in the main read-out, with a control signal flat; inconclusive = small, poorly fitted or top-dose-only effect, or a change in a side signal; inactive = flat fitted curve, though single readings scatter.
target: Neuropeptide S receptor (Homo sapiens) (UniProt Q6W5P4); assay: Confirmation Concentration-Response Assay for Antagonists of the Neuropeptide S Receptor: cAMP Signal Transduction; conditions: CHO-NPSR cells, cAMP TR-FRET, antagonist mode; series mostly up to 22.3 µM
Sequence (Q6W5P4 whole entry, looked up): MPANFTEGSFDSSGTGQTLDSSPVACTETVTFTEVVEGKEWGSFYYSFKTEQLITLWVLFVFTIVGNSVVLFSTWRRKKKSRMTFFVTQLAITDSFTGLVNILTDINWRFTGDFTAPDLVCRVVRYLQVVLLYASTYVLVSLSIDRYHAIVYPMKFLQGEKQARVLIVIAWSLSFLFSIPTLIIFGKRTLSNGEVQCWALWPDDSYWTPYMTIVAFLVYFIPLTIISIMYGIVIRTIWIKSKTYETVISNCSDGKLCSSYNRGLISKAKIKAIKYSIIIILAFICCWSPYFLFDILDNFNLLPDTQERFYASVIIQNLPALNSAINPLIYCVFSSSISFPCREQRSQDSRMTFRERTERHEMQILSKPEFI
In short: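 LANCE TR-FRET cAMP read-out: 665/620 nm emission ratio, with the 620 nm donor channel also reported, after 2 h RT detection. Stably transfected CHO-NPSR cells got compound titrations and 100 nM NPS in stimulation reagent for 60 min at 37C. IC50 came from Hill fits.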
Potency is read from the fitted curve at half-maximal effect.

Potency, inactive:
Cc1ccc(S(=O)(=O)Nc2ccccc2CNc2c(C)n(C)n(-c3ccccc3)c2=O)cc1, COC(=O)/C(=C1/Oc2cc(C)oc(=O)c2S1)C(F)(F)F, Cc1ccc(/C=C2\SC(=S)N(CC(=O)Nc3ncc(Cc4ccccc4Cl)s3)C2=O)cc1, C=CCOc1c(Cl)cc(CNc2ccc(N(C)C)cc2)cc1OC, c1cncc(-c2nc(-c3ccco3)cs2)c1, CC1(C)Cc2c(c(N3CCOCC3)nc3sc4c(NCC5CCCO5)nnnc4c23)CS1 (centres undefined), O=C1CC(NCc2ccncc2)C(=O)N1c1ccccc1 (centres undefined), C=CCNC(=O)/C(C#N)=C/c1cn(-c2ccccc2)nc1-c1ccc(OC)c([N+](=O)[O-])c1, Cc1ccc(Cn2cc(SCC(=O)Nc3nccs3)c3ccccc32)cc1, Cc1nn(C(=O)c2cccs2)c(N)c1-c1ccccc1, Cc1nnc(NC(=O)c2cccc(S(=O)(=O)N3CCc4ccccc43)c2)s1, CCC(Sc1ccc2nnc(-c3cccnc3)n2n1)C(=O)O (centres undefined), Oc1ccc(N=Nc2nccs2)c(O)c1, COc1ccc2nc(NC(=S)N(C)C)sc2c1, O=C(O)c1cccc(Nc2ncnc3ccccc23)c1, CCC(C)n1c(=O)c(C(=O)Nc2ccccc2S(N)(=O)=O)c(O)c2ccccc21 (centres undefined), CCCCNS(=O)(=O)c1ccc2nc(-c3cccnc3)cc(C(=O)NC(C)CC)c2c1 (centres undefined), COc1ccc(/C=N/n2cncn2)cc1Cn1cc([N+](=O)[O-])cn1, COc1cccc(C2C(C#N)=C(NC(=O)CCc3ccccc3)Oc3ccc4ccccc4c32)c1 (centres undefined), CN(CC(=O)NCc1ccc(F)cc1)S(=O)(=O)c1cccc2nsnc12, O=C(N/N=C/c1ccc([N+](=O)[O-])o1)c1ccc(O)cc1, COc1ccc(C(=O)N(Cc2ccco2)Cc2cccs2)c(O)c1, CC1C(c2ccccc2)N(C)C(c2ccccc2)CC1(O)c1ccccc1 (centres undefined), S=C(Nc1ccccc1)Nc1nccs1, Cn1c(COc2ccccc2)nnc1SCc1cc(=O)[nH]c2ccccc12

Potency, active:
CN(C)C(=S)N=Nc1[nH]c2ccccc2c1O 10 µM, O=C(Nc1ccc(Oc2c(F)c(F)c(F)c(F)c2F)cc1)OC1CCN2Cc3ccccc3N=C12 (centres undefined) 11.2 µM, CCOc1ccc(-n2c(=S)sc3c(=O)[nH]c(SCC(=O)C(C)(C)C)nc32)cc1 7.08 µM, CCOC(=O)CC(=O)Nc1ncnc2c1C(c1ccccc1)c1c(ccc3ccccc13)O2 (centres undefined) 0.794 µM, N=c1c2c(ccn1CCCc1ccccc1)Oc1ccc3ccccc3c1C2c1ccccc1 (centres undefined) 1.58 µM, CCOC(=O)C1CCCN(c2ncnc3c2oc2ccccc23)C1 (centres undefined) 50.1 µM and 12.6 µM, CCOC(=O)CCCC(=O)Nc1ncnc2c1C(c1ccccc1)c1c(ccc3ccccc13)O2 (centres undefined) 2 µM, COc1ccc(OC)c(C2C(C(=O)Nc3nc4ccccc4s3)=C(C)NC3=C2C(=O)CCC3)c1 (centres undefined) 2.82 µM, CC(C)(C)OC(=O)Nc1ncnc2c1C(c1ccccc1)c1c(ccc3ccccc13)O2 (centres undefined) 3.55 µM, O=C(Cc1ccccc1)Nc1ncnc2c1C(c1ccccc1)c1c(ccc3ccccc13)O2 (centres undefined) 1.58 µM, CCOc1ccc(C2c3c(ncn(-c4ccccc4)c3=N)Oc3ccc4ccccc4c32)cc1OCC (centres undefined) 2 µM, O=C(NCc1ccccc1)Nc1ncnc2c1C(c1ccccc1)c1c(ccc3ccccc13)O2 (centres undefined) 2.24 µM, COc1cccc(C2c3c(ncn(-c4ccccc4)c3=N)Oc3ccc4ccccc4c32)c1OC (centres undefined) 4.47 µM, COc1cccc(C2c3c(ncn(-c4ccccc4)c3=N)Oc3ccc4ccccc4c32)c1 (centres undefined) 2 µM and 1.58 µM
